Only a selection was taken, and hits are over-represented in it overall.
RE007 growth inh = less growth of the S. pombe RE007 Vpr strain | Potency, µM (titrated, usually from 92.2 µM), inactives show at the highest dose activity change, negative = less growth, hits mostly inhibitors | 0.21% of 360,000 active | S. pombe RE007 Vpr strain, BacTiter-Glo ATP luminescence, 24 h; active means well fitted falling curve with a large enough effect; inconclusive means small, poorly fitted or top-dose-only effect; inactive means no such curve, though single readings can be large or run the other way; further: potency means the concentration at half of the fitted maximal effect; on the % scale 0 is the no-effect control and ±100 the full control effect; nearly all actives have a fitted effect of over 50% in size
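Fission yeast RE007 carrying one integrated HIV-1 vpr copy, seeded at OD 0.01 in PMG+AL medium with 23 nL pinned compound. Grown 24 h at 30 degrees; viability read by BacTiter-Glo luminescence after 5 min.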
LmPK inh = LmPK (Leishmania mexicana) enzyme inhibition | Q27686 | purified LmPK, Kinase-Glo ATP luminescence, 1 h | Potency, µM (series often up to 57.5 µM), for inactives: at the top dose activity change, negative = inhibition, usual class: inhibitors | 0.37% of 290,000 active | AID 1721; further: potency means the concentration at half of the fitted maximal effect; on the % scale 0 is the no-effect control and ±100 the full control effect
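Screened at intermediate enzyme activity to detect both inhibitors and activators: LmPK at 0.1 nM, with a 0.5 nM enzyme column as activation reference. PEP 0.5 mM, ADP 0.1 mM; ATP detected by luminescence after 1 h.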
FBPA Giardia inh = blocks Giardia fructose-bisphosphate aldolase activity; purified Giardia FBPA; Potency, µM (top dose mostly 59.6 µM), for the others: at the top dose activity, negative = inhibition, most hits filed as inhibitors; 0.71% of 290,000 active; AID 2451; further: potency means the concentration at half of the fitted maximal effect; on the % scale 0 is the no-effect control and ±100 the full control effect; nearly all actives have a fitted effect of over 55% in size
Target sequence (A8B2U2 whole entry, looked up): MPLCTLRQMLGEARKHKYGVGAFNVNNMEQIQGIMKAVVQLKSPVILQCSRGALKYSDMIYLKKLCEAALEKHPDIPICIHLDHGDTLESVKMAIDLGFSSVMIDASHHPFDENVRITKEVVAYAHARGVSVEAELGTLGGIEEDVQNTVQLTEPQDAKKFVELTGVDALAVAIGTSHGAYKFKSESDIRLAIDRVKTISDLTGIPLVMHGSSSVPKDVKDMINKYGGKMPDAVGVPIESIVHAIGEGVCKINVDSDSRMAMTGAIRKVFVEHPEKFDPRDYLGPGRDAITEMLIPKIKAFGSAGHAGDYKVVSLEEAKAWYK
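40 nM FBPA preincubated 10 min at RT with compound (up to 57.5 uM final), then substrate plus GAPDH/TPI/NAD/arsenate coupling and diaphorase/resazurin added. Fluorescence read after 20 min at RT, 525/598 nm.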
TbPYK inhibitor = inhibitors of Trypanosoma brucei pyruvate kinase. Q57TT1. TbPYK enzyme, Kinase-Glo Plus ATP luminescence, 45 min. Potency, µM (top dose mostly 76.8 µM), for the others: top-dose activity, negative = inhibition, actives largely listed as inhibitors. 0.12% of 410,000 active. AID 624173; further: potency means the concentration at half of the fitted maximal effect; on the % scale 0 is the no-effect control and ±100 the full control effect; nearly all actives have a fitted effect of over 50% in size
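TbPYK + substrate in 50 mM TEA pH 7.2, 100 mM KCl, 10 mM MgCl2, 0.05% BSA, 0.01% Tween-20; cpd pinned; ADP 130 uM final; 45 min RT; Kinase-Glo Plus 10 min; luminescence endpoint.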
CHX counter = counter-screen hit for Shiga toxin inhibitors, cycloheximide; cell reporter, cycloheximide protein synthesis inhibition counterscreen; max response, %; 12% of 300,000 active; AID 2314; in the data active means max response mostly above about 13%, no sharp cut-off; inactive means mostly below about 14%; further: read at 38.3 µM for the half of the compounds with a filed dose; 0% is about no effect
Shiga toxin inh = blocks Shiga toxin action in Vero cells; Vero cells, Shiga toxin protein synthesis inhibition reporter; inhibition, % at 38.7 µM; 9.2% of 290,000 active; AID 2315; in the data active means inhibition mostly above about 28%, no sharp cut-off; inactive means mostly below about 43%; further: 0% is about no effect
* marks the source's active call; other numbers are inactive results; [ ] = remark or other dose. Unless noted, the call rests on the fitted dose curve; in most records, active means well fitted curve in the direction sought with a large enough effect; inconclusive means small, poorly fitted or top-dose-only effect, or another doubt; inactive means no such curve, though single readings can be large; an effect the other way counts as inactive or inconclusive.

CCOC(=O)CC(NS(=O)(=O)c1cc(-c2cc(C)no2)ccc1C)c1ccc(C)cc1 (stereo unspecified) was read as TbPYK inhibitor -8%.
`O=C(CCC1CCCN(C(=O)CCN2CCCCC2=O)C1)NCc1ccccc1F` (stereo unspecified) gave RE007 growth inh -4%, LmPK inh -14%, FBPA Giardia inh -2%, TbPYK inhibitor 0%, CHX counter 14* and Shiga toxin inh -11.
`Nn1c(SCc2c(F)cccc2F)nnc1-c1ccccn1` gave RE007 growth inh 1%, LmPK inh -12%, FBPA Giardia inh 2%, TbPYK inhibitor -1%, CHX counter 32* and Shiga toxin inh 90*.
For CO[C@@H]1/C=C\CC(=O)N[C@@H](C)C(=O)OC[C@@H](OC)[C@H](C)/C=C\CC(=O)OC[C@H]1C the results were FBPA Giardia inh 0%[12.9 µM].
`Cc1ccc(-c2cn3c(n2)CCCC3)cc1` gave RE007 growth inh 5%, LmPK inh -2%, FBPA Giardia inh -28%, TbPYK inhibitor -1%, CHX counter 20 and Shiga toxin inh 49.
For Clc1ccccc1N=C1NN=C(c2cccs2)CS1 the results were RE007 growth inh -8%, LmPK inh -3%[11.5 µM], FBPA Giardia inh 2%, TbPYK inhibitor -2%, CHX counter 53* and Shiga toxin inh 98*.
O=C(OCc1nnc(-c2ccccc2)o1)c1cccc(-n2cnnn2)c1 was read as RE007 growth inh 14% and TbPYK inhibitor 8%.
Screening COc1ccc(CNc2oc(COc3ccc(Cl)cc3)nc2C#N)cc1 returned RE007 growth inh 7%, LmPK inh 6%, FBPA Giardia inh 3%, TbPYK inhibitor -2%, CHX counter -3 and Shiga toxin inh -2.
`CC(=O)c1cccc(NC(=O)COC(=O)c2n[nH]c3ccccc23)c1` gave RE007 growth inh -1%, LmPK inh 0%, FBPA Giardia inh -1%, TbPYK inhibitor 1%, CHX counter 19* and Shiga toxin inh 102*.
CCOc1ccc(N2C(=O)N(Cc3c(F)cccc3Cl)c3ccccc3S2(=O)=O)cc1 was read as TbPYK inhibitor 3%.
For COC(=O)c1cccc(COC(=O)c2cccnc2SC)c1 the results were RE007 growth inh -11%, LmPK inh 6%, FBPA Giardia inh -1%, TbPYK inhibitor 2%, CHX counter 21* and Shiga toxin inh 38.
For COc1ccc(NC(=S)NC(=O)c2ccccc2)cn1 the results were RE007 growth inh -9%, LmPK inh -1%, FBPA Giardia inh inconclusive, TbPYK inhibitor -4%, CHX counter 69* and Shiga toxin inh 132*.
O=C(Nc1ccncc1)C1COc2ccccc2O1 (stereo unspecified) was read as RE007 growth inh -19%, LmPK inh 3%, FBPA Giardia inh 2%, TbPYK inhibitor -2%, CHX counter 11* and Shiga toxin inh 49.
`Cc1noc(-c2ccc(-c3noc(-c4ccc(C(F)(F)F)cc4)n3)cc2)n1` gave TbPYK inhibitor -4%.
For O=C(c1ccc(-c2nnc(-c3ccccc3)o2)cc1)N1CCCCCC1 the results were RE007 growth inh -3%, LmPK inh inconclusive, FBPA Giardia inh -4%, TbPYK inhibitor inconclusive, CHX counter 15 and Shiga toxin inh 83*.
Screening NC(=O)C1(N2CCCCC2)CCN(Cc2ccc(Br)cc2)CC1 returned RE007 growth inh 2%, LmPK inh -3%, FBPA Giardia inh -1%, TbPYK inhibitor 3%, CHX counter 26* and Shiga toxin inh 13.
Screening O=C(/C=C/c1cccs1)NCc1ccccc1 returned RE007 growth inh 18%, LmPK inh -11%, FBPA Giardia inh 3%, TbPYK inhibitor -1%, CHX counter 35* and Shiga toxin inh 41.
`c1ccc(COc2cccc(CNCc3cccnc3)c2)cc1` gave RE007 growth inh -11%, LmPK inh -1%, FBPA Giardia inh -8%, TbPYK inhibitor 2%, CHX counter 9 and Shiga toxin inh 13.
`Cc1ccnc(NC(=O)CCS(=O)(=O)c2ccccc2)c1` gave RE007 growth inh -17%, LmPK inh -1%, FBPA Giardia inh 3%, TbPYK inhibitor -1%, CHX counter 18* and Shiga toxin inh 36.
Screening O=C(CSc1nnnn1C1CCCCC1)NCCc1ccccc1 returned RE007 growth inh -8%, LmPK inh 5%, FBPA Giardia inh 9%, TbPYK inhibitor 5%, CHX counter 62* and Shiga toxin inh 42*.
For COc1ccccc1NC(=O)CSCc1cc(=O)c2cccc(Cl)c2[nH]1 the results were TbPYK inhibitor -4%.
Screening CCCc1cc(C(=O)Nc2cc(C)ccc2O)no1 returned RE007 growth inh -21%, LmPK inh -8%, FBPA Giardia inh -3%, TbPYK inhibitor -3%, CHX counter 18* and Shiga toxin inh 49*.
For Cc1ccc(NC(=O)Cn2c(-c3nonc3N)nc3ccccc32)cc1Cl the results were TbPYK inhibitor -6%.
For CCOC(=O)C1(Cc2cccc(Cl)c2)CCCN(C(=O)c2c(CC)noc2C)C1 (stereo unspecified) the results were RE007 growth inh 8%, LmPK inh 0%, FBPA Giardia inh 6%, TbPYK inhibitor 2%, CHX counter 41* and Shiga toxin inh 24*.
COC(=O)c1ccc(COC(=O)c2cccnc2Cl)cc1 was read as RE007 growth inh 11%, LmPK inh -8%, TbPYK inhibitor 0%, CHX counter 37* and Shiga toxin inh 97.
For CCOC(=O)c1ccc(C#Cc2ccc3c(c2)C(C)(C)CCS3)nc1 the results were TbPYK inhibitor -10%.
Screening COc1cccc(Cn2c(=O)c(-c3cccc(C#N)c3)nc3cnc(Nc4ccccc4)nc32)c1 returned FBPA Giardia inh -4% and TbPYK inhibitor -3%.
CC1C/C(=C/c2ccco2)C(=O)/C(=C/c2ccco2)C1 (stereo unspecified) was read as LmPK inh 9%, FBPA Giardia inh inconclusive, CHX counter -1 and Shiga toxin inh -2.
O=C(NCCc1ccc(Cl)cc1)c1cccn1-c1nnc(N2CCCCC2)s1 was read as TbPYK inhibitor 7%[15.4 µM].
For O=C(Nc1ccc2c(c1)CCC2)C1CCCO1 (stereo unspecified) the results were RE007 growth inh 13%, LmPK inh -3%, FBPA Giardia inh -3%, TbPYK inhibitor -8%, CHX counter 39* and Shiga toxin inh 53*.
Screening COC(=O)c1ccc(CSc2nc3c([nH]c4ccccc43)c(=O)n2-c2ccc(F)cc2)o1 returned TbPYK inhibitor -4%.
Screening COc1ccc2cc(C(=O)C3CCCN(C(=O)c4csnn4)C3)ccc2c1 (stereo unspecified) returned RE007 growth inh 1%, LmPK inh 7%, FBPA Giardia inh -14%, TbPYK inhibitor -1%, CHX counter 9 and Shiga toxin inh 1.
For O=C(COC(=O)/C=C/c1cccc(Br)c1)NCc1cccs1 the results were RE007 growth inh -10% and TbPYK inhibitor 0%.

Compound activity: PubChem BioAssay, National Center for Advancing Translational Sciences (NCATS)
